Assay outcomes deposited in PubChem BioAssay by National Center for Advancing Translational Sciences (NCATS).
This is a sample that favours compounds with a hit; in the whole collection about 10% have one here.
HEK293 tox: kills HEK 293 cells; HEK 293 viability, ATP luminescence (CellTiter-Glo), 48-72 h; Potency, µM (top dose mostly 115 µM), for the others: at the highest dose activity change, negative = cytotoxicity, usual class: inhibitors; 94,000 compounds, 6.6% hits; AID 1345083; note: nearly all actives have a fitted effect of over 60% in size
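Luminescence from cellular ATP, measured with CellTiter-Glo, indicates HEK 293 viability. Cells plated at 250 cells/well are treated with compound for 48 or 72 hr at 37 degree Celsius before reagent addition.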
hNpr1 antagonist: antagonists of human natriuretic peptide receptor Npr1; Potency, µM (titrated, usually from 46.3 µM), for the others: at the highest dose activity change, negative = inhibition, actives largely listed as inhibitors; HEK293 hNpr1 GloSensor cGMP, ANP-stimulated luminescence; P16066; AID 1347048; 76,000 compounds, 1.6% hits; calls by dose curve; note: nearly all actives have a fitted effect of over 60% in size
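HEK293 cells stably expressing human Npr1 and cGMP GloSensor pGS-40F, loaded 2 h with 2% GloSensor reagent, given compound 30 min at room temperature. Luminescence read before and 20 min after 0.1 nM hNppA.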
3T3 cytotox: kills NIH 3T3 cells. NIH 3T3 viability, CellTiter-Glo ATP luminescence, 48-72 h. Potency, µM (series often up to 96.7 µM), without a hit: at the highest dose activity change, negative = cytotoxicity, most hits filed as inhibitors. 94,000 compounds, 4.3% hits. AID 1345082; note: nearly all actives have a fitted effect of over 55% in size
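Luminescent ATP readout (CellTiter-Glo, 10 min RT) after 48 or 72 hr compound exposure of NIH 3T3 cells seeded at 400 cells/well in 1536-well format; quantitative HTS.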
Luciferase inh: blocks purified firefly luciferase enzyme activity; P08659; purified P. pyralis luciferase, luminescence, biochemical; Potency, µM (top dose mostly 115 µM), actives largely listed as inhibitors; 76,000 compounds, 2.5% hits; note: nearly all actives have a fitted effect of over 65% in size
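FLuc 10nM, D-luciferin 10uM, ATP 10uM, Mg acetate 10mM, Tris acetate pH 7.5, Tween/BSA; cpd qHTS; enzyme added last; CCD luminescence.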
GPT2 inhibitor: inhibitors of human GPT2 alanine aminotransferase. Potency, µM (series often up to 57.7 µM), for inactives: top-dose activity change, negative = inhibition, most hits filed as inhibitors. 100,000 compounds, 0.25% hits. Q8TD30. Recombinant GPT2, coupled pyruvate oxidase/HRP Amplex Red fluorescence; note: nearly all actives have a fitted effect of over 60% in size
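Fluorescence of coupled pyruvate oxidase/HRP/Amplex Red system (50uM Amplex, 30 min, dark) reports pyruvate formed by GPT2. Enzyme reaction: 10ng/uL GPT2, 2mM L-alanine, 250uM a-KG, 30 min room temperature, pH 7.5; 50uM AOA control.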
* marks the source's active call; other numbers are inactive results; i = inactive; ? = inconclusive; . = no result given; ! = not confirmed by another sample; [ ] = another dose, or the depositor's remark. Unless noted, calls come from the whole dose curve; as a rule, active = well fitted curve in the direction sought with a large enough effect; inconclusive = small, poorly fitted or top-dose-only effect, or another doubt; inactive = no such curve, though single readings can be large; an effect the other way counts as inactive or inconclusive. % is set by controls: 0 for no effect and ±100 for the full control effect; potency is the fitted concentration of half-maximal effect.

SMILES	HEK293 tox	hNpr1 antagonist	3T3 cytotox	Luciferase inh	GPT2 inhibitor
O=C(O)c1ccc(CN2CCC[C@H]2c2nc(-c3ccc(OC4CCCCC4)nc3)no2)cc1	-5%	-3%	i	?	-10%
Cc1cc(C)cc(-c2[nH]nc3ncc(-c4ccsc4)nc23)c1	?	-13%[70.6 µM]	25µM*	i	-6%[88.5 µM]
Cc1ccccc1N(C)C1CN([S+](=O)([O-])c2cccs2)C1	79µM*	-7%[70.6 µM]	?	i	3%[88.5 µM]
COc1ccc(NC(=O)c2nc3sccn3c2-c2ccccc2)cc1	?	.	?	.	-8%[88.5 µM]
COc1ccccc1NC(=O)Cn1c(=O)n(-c2ccc(F)cc2)c(=O)c2c1cc(C)n2C	45µM*	-9%	32µM*	i	-7%
Cc1ccc(Nc2ccnc(N3CCCC3C(=O)NCC(F)F)n2)cc1 (centres undefined)	40µM*	.	?	.	i
COc1ccc(C(=O)NCc2nnc3ccc(-c4ccc(Cl)cc4)nn23)c(C)c1	?	-2%	i	i	-7%
COC(=O)CNC(=O)c1cc(-c2ccc(Cl)nc2)nc2c1cnn2C	-4%	.	32µM*	.	i
COc1cccc(CN2C(=O)CCCCC2C(=O)N2CCN(c3ccccn3)CC2)c1 (centres undefined)	-12%	.	-18%	.	i
Fc1ccc(-c2noc([C@@H]3Cc4nc[nH]c4CN3Cc3cccs3)n2)cc1Cl	?	-28%[70.6 µM]	50µM*	56µM*	i
CC(C)C1CN(C(=O)c2n[nH]c3c2CCC3)CCC(=O)N1CC1CC1 (centres undefined)	-7%	5%	-23%	i	i
CC1=C[C@@H](CNCc2ccccc2)[C@H](C(C)C)C[C@H]1Cc1nc2c(C)cccc2[nH]1	25µM*	?	28µM*	i	-2%[88.5 µM]
COCCOC1CCN(C(=O)c2ccc3cc[nH]c3c2)CC1	2%	3%	-5%	i	i
Cc1nnc(-c2cc(-c3ccsc3)ccn2)n1Cc1ccccc1	?	-11%[70.6 µM]	?	?	-5%[88.5 µM]
COc1ccccc1-c1cccc(C(=O)N2CCC[C@H]2C(=O)NC2CC2)c1	3%	.	-1%	.	i
CN1CCN(c2cc(=O)c3ccnc(-c4ccnn4C)c3o2)CC1	-7%[172 µM]	2%[70.6 µM]	40µM*	i	1%[88.5 µM]
COc1ccc2[nH]c(C[C@@H]3C[C@@H](C(C)C)[C@H](CN(C)C)C=C3C)nc2n1	?	-13%[70.6 µM]	89µM*	i	2%[88.5 µM]
COc1ccccc1CNC[C@H]1Cn2cc(-c3ccc(C)cc3)nc2CO1	100µM*	0%[70.6 µM]	100µM*	?	-12%[88.5 µM]
CC12CC(O)C(O)C=C1c1cc(O)cc(O)c1C(=O)O2 (centres undefined)	.	.	.	.	3%
Cc1ccc(C(=O)NCCn2cccc2-c2nc(-c3ccccc3)no2)cc1F	-7%	1%	-4%	i	i
COCCOc1ccc2c(n1)CCN(C(=O)CCC1CCCC1)C2	?	11µM*	-25%	?	-3%
Fc1cc(Nc2ncc(-c3cccnc3)c3c2OCC3)cc(N2CCOCC2)c1	?	-3%[70.6 µM]	?	?	i
COc1cccc(N2CCN(C(=O)C3CC(=O)N(c4n[nH]c5cccc(F)c45)C3)CC2)c1 (centres undefined)	?	2%	?	i	2%
CCN1c2cc(C(=O)Nc3ccc(F)c(Cl)c3)ccc2C(=O)N2CCCCCC21 (centres undefined)	16µM*	-7%	32µM*	i	i
O=C1NCc2ccccc2CC12CCN(Cc1ccc(F)cc1O)C2 (centres undefined)	?	.	-20%	.	i
SMILES	HEK293 tox	hNpr1 antagonist	3T3 cytotox	Luciferase inh	GPT2 inhibitor
COCC(=O)N[C@H]1C[C@@H](Cc2cc(CN(C)c3ccccc3)on2)C1(C)C	45µM*	-17%[70.6 µM]	?	i	?
O=C(NCc1ccccc1Cl)c1nc2sccn2c1-c1cccc(C(F)(F)F)c1	25µM*	.	?	.	-12%
Cc1ccccc1C(=O)N1CC(N2C(=O)c3c(c(C)nn3-c3ccccc3)C2C(C)C)C1 (centres undefined)	50µM*	.	?	.	.
O=C(c1cc(CN2CCOCC2)on1)N1CCC2(CC1)NCCc1c2[nH]c2ccccc12	32µM*	8%	-25%	i	1%
O=C1OCCCN1CCNc1ccc(-c2nc(-c3ccccc3F)no2)cn1	?	-25%	-37%	35µM*	i
CN1C(=O)C2(CCN(C(=O)c3ccccc3F)C2)c2ccccc21 (centres undefined)	?	3%[70.6 µM]	-17%[138 µM]	i	i
Nc1nc(C2CC(N)C2)cc(N2CC(c3nc4ccccc4[nH]3)C2)n1 (centres undefined)	-13%	5%	-4%	i	i
O=C1CN(C(=O)CCC[C@@H]2[C@H]3CCCN4CCC[C@@H](CN2Cc2ccccc2)[C@@H]34)CCN1	0%	2%	-1%	i	-6%
Cc1ccc(C(=O)N[C@H]2CO[C@H]3[C@@H]2OC[C@@H]3Nc2nccc(-c3ccc4c(c3)OCO4)n2)cc1	?	2%	?	i	?
C[C@H]1CCCN1C(=O)c1nnc(COc2ccc(C#N)cc2)n1-c1cccnc1	?	-4%[70.6 µM]	40µM*	i	i
c1cn(-c2ccc(Oc3nn[nH]n3)cc2)c(-c2cc3n(n2)CCCNC3)n1	-20%	1%	-2%	i	-14%
O=C(Nc1ccc([C@H]2OCC(=O)N(Cc3ccc(F)cc3)[C@@H]2CO)cc1)c1cccc(F)c1	?	-4%	?	i	2%
O=C(COc1ccccc1)Nc1ccc([C@@H](O)[C@H]2COCC(=O)N2CCCc2ccccc2)cc1	79µM*	4%	?	i	-6%
O=C(NC1CCCC1)C1c2ccccc2C(=O)N(C2CCCC2)C12CCCCC2 (centres undefined)	-10%	6%	-6%	i	-4%
CN(C)c1ccc2nnc(-c3cc(C(=O)Nc4cccc(Cl)c4)ccn3)n2n1	-28%[172 µM]	-17%[70.6 µM]	7.9µM*	i	-16%[88.5 µM]
O=C1Nc2ccccc2CC12CCN2Cc1cccc2ccccc12 (centres undefined)	?	-7%[70.6 µM]	89µM*	i	-4%[88.5 µM]
Cc1ncc2n1C(=O)N(C1CCN(Cc3ccccc3)CC1)C2	100µM*!	7%[70.6 µM]	?	i	i
O=C(NC1CCN(c2nccc(Nc3ccccc3Cl)n2)CC1)c1cccc(Cl)c1	?	.	?	.	i
COC(=O)N1CCC(c2nn(-c3ccc(Cl)cc3)c(=O)[nH]2)CC1	-1%[172 µM]	-5%[70.6 µM]	-12%[138 µM]	i	i
COc1ccc(-c2cc3c(=O)n(CCNC(=O)c4ccoc4)ccn3n2)cc1	22µM*	-12%	-20%	?	i
